PubChem BioAssay

Target: Torsin-1A-interacting protein 2 (Homo sapiens) (UniProt Q8NFQ8)
Experiment: LULL1 binders on small-molecule microarray, primary screen, cell lysate, human LULL1 lysate, 635/667 nm fluorescence (AID 1092);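 also: probe is lysate of COS7 cells overexpressing human LULL1; score merges per-feature 667 nm fluorescence with signal-to-noise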
Conditions: hLULL1 lysate binding, 635 nm fluorescence, higher = more signal

Torsin-1A-interacting protein 2 (Homo sapiens), sequence (Q8NFQ8 whole entry, looked up): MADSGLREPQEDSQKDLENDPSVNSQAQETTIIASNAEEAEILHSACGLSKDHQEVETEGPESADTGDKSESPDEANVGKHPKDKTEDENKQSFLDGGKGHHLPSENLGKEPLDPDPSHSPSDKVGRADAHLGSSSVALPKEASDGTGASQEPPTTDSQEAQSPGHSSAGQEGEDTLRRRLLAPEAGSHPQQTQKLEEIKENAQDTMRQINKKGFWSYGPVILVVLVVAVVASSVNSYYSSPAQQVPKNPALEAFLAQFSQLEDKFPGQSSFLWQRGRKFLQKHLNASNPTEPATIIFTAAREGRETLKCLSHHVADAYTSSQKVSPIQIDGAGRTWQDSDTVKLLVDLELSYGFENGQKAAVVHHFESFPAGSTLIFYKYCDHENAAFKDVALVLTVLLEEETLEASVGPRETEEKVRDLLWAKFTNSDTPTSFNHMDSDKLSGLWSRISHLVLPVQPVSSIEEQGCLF

| SMILES | composite z-score |
| --- | --- |
| O=C1c2ccccc2[C@](Cc2ccccc2I)(C(=O)NCC(F)(F)F)[C@H](c2ccc(CO)cc2)N1Cc1ccccc1Cl | 3 |
| CCCC=C(CCC)[C@@H](NC(=O)c1cccs1)c1ccc(C(F)(F)F)cc1 | 0.109 |
| CCCCN1CC=CC23O[C@@H]4C=CCCOC(=O)C4[C@H]2C(=O)N(CCCCCCO)[C@@H]3C1=O (stereo not given in full) | 1.74 |
| CCCCCN1CC=CC23O[C@@H]4C=CCCOC(=O)C4[C@H]2C(=O)N(CCCCCO)[C@@H]3C1=O (stereo not given in full) | 2.3 |
| O=C(NC1CC1)[C@@H]1c2ccccc2C(=O)N(Cc2ccccc2Cl)[C@H]1c1ccc(CO)cc1 | 2.77 |
| COCCOC(=O)N1C(=O)[C@@]2(c3cc(C#CCC(C(=O)OC)C(=O)OC)ccc31)[C@H](C(=O)N1CCN(c3ncccn3)CC1)[C@H]1C(=O)O[C@H](c3ccccc3)[C@H](c3ccccc3)N1[C@@H]2c1ccccc1OCCO | 1.88 |
| CCCC[C@H]1OB(O)C[C@H]2C1=C(COC)Cn1c(=O)n(-c3ccccc3)c(=O)n12 | 0.814 |
| Oc1ccc2cc[n+](Cc3sc4ccccc4c3Cl)cc2c1 | 3.37 |
| C=C[C@H](OC)[C@@H](OC(=O)Nc1ccc(OC)cc1)c1ccc(O)c(F)c1 | 1.89 |
| O=C1C2C=CC(C(O)c3cc(C(F)(F)F)cc(C(F)(F)F)c3)N(n3cnnc3)C2C(=O)N1Cc1ccccc1 (stereo not given) | 2.5 |
| CCC(CC)C(O)C1C=CC2C(=O)NC(=O)C2N1Nc1ccc(Cl)cc1Cl (stereo not given) | 3.13 |
| COc1cc(C(O)C2C=CC3C(=O)NC(=O)C3N2Nc2ccccn2)cc(OC)c1OC (stereo not given) | 3.09 |
| CC(C)C(CO)N1C(=O)[C@@H]2C3C(=O)OCCC/C=C\[C@H]3OC23C=CCN(CCN2CCOCC2)C(=O)[C@@H]13 (stereo not given in full) | -0.272 |
| C=CCN1C(=O)[C@@]2(CC=C)N=C(c3ccc(OCCCO)cc3)O[C@H]2c2ccccc21 | 3.6 |
| COC(=O)[C@@]1(Cc2ccccc2)N=C(c2ccc(OCCCO)cc2)O[C@H]1c1ccccc1 | 2.05 |
| C=C(COC)/C(=C/C[C@@H](OC(=O)c1ccncc1)c1ccc(CO)o1)c1cc(C(=O)OC)ccc1OC | 2 |
| CN(C)CCCC[C@@H]1NC(=O)[C@H]2C[C@@H](C(=O)NCCCCCCN)[C@@H](c3ccc(O)cc3)N2C1=O | 3.08 |
| CO[C@H]1O[C@H](CO)[C@@H](OC(=O)Nc2ccc(Oc3ccccc3)cc2)[C@H](OC(=O)Nc2ccc3c(c2)OCO3)[C@H]1OC(=O)Nc1ccc2c(c1)OCO2 | 2.42 |

| SMILES | composite z-score |
| --- | --- |
| Cc1ccc(S[C@]2(C(=O)NC3CC3)CC(=O)N(Cc3ccccc3)[C@@H]2c2ccc(CO)cc2I)cc1 | 2.35 |
| CCCC#C[Si](O[C@H](CC)c1cn(Cc2cccc(Cl)c2)nn1)(C(C)C)C(C)C | 1.91 |
| COCC(=C=CC[C@@H](O)c1cccc(OCCO)c1)C[C@@H](O)c1ccccn1 | 1.12 |
| CC(C)C[C@@H]1NC(=O)[C@H](C(C)C)NC(=O)[C@@]23C(=O)N[C@@H](Cc4ccccc4)C2[C@H](C)[C@@]2(C)O[C@H]2C3/C=C/CC/C=C/CNC1=O (stereo not given in full) | 2.27 |
| [N-]=[N+]=Nc1ccccc1[C@@H]1OC(c2ccc(OCCCO)cc2)=N[C@]1(Cc1ccccc1)C(=O)N1CCOCC1 | 3.22 |
| COc1ccc([Si](C)(C)[C@H]2[C@H](CCO)O[C@@]3(C(=O)N(Cc4ccc(N(C=O)c5ccccc5)cc4)c4ccccc43)[C@@H]2C)cc1 | 1.12 |
| CC(C)=CCCC(C)=CC(O)C1C=CC2C(=O)N(C)C(=O)C2N1Nc1ccccc1 (stereo not given) | 3.29 |
| COc1cc(NN2C(C(O)c3ccco3)C=CC3C(=O)N(c4ccccc4)C(=O)C32)cc(OC)c1OC (stereo not given) | 2.41 |
| C=CC[C@@]1(C(=O)NCCN2CCOCC2)N=C(c2ccc(OCCCO)cc2)O[C@@H]1c1ccccc1N=[N+]=[N-] | 2.03 |
| COC(=O)[C@@]1(Cc2ccccc2)[C@H]2c3cc(C(=O)N4CCCC4)n(Cc4ccc(S(C)(=O)=O)cc4)c3C[C@H]2CN1C(=O)c1ccccc1 | 3.56 |
| C=CCNC(=O)[C@@H]1[C@H]2C(=O)O[C@H](c3ccccc3)[C@H](c3ccccc3)N2[C@H](c2ccc(O)cc2)[C@@]12C(=O)N(C(=O)OCCOC)c1ccc(C#CCNC(N)=O)cc12 | 2.29 |
| CCOC(=O)C1=CC[C@@H](c2ccccc2)N(S(=O)(=O)c2ccc(C)cc2)[C@H]1c1ccccc1C | 1.97 |
| C=CCNC(=O)[C@@H]1[C@H]2C(=O)O[C@H](c3ccccc3)[C@H](c3ccccc3)N2[C@H](c2ccc(O)cc2)[C@@]12C(=O)Nc1ccc(C#CCNC(N)=O)cc12 | 2.13 |
| O=C(NCCN1CCOCC1)[C@@H]1c2ccccc2C(=O)N(C2CCCCC2)[C@H]1c1ccc(CO)cc1 | 2.35 |
| CCCCCCc1nc(-c2cc(C)c(OC)c(C)c2)cc2c1[Si](C(C)C)(C(C)C)OC2 | -0.0784 |
| C=CCNC(=O)[C@H]1[C@@H]2C(=O)O[C@@H](c3ccccc3)[C@@H](c3ccccc3)N2[C@@H](c2ccccc2OCCO)[C@]12C(=O)Nc1ccc(C#CCC(C(=O)OC)C(=O)OC)cc12 | 3.25 |
| CC(=O)n1cc(C(O)C2C=CC3C(=O)N(c4ccccc4)C(=O)C3N2Nc2ccc([N+](=O)[O-])cc2)c2ccccc21 (stereo not given) | 3.28 |
